From PubChem BioAssay (NCI)
About 83,000 compounds went through this panel and 20% of them were active in at least one assay; those are over-represented in the sample as a whole.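 Single-dose data. Exposure time 48 hours. Values below 10 considered active.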 Active and inactive are the calls of the source.

Tests used:
Experiment in all cases: NCI-60 one-dose screen, 48 h (100 = growth as untreated, 0 = no growth, -100 = all killed)
NCI-H23 lung = tested on: NCI-H23 lung
NCI-H226 lung = tested on: NCI-H226 lung
NCI-H322M lung = conditions: 10 µM unless noted
HOP-62 NSCLC = tested on: HOP-62 NSCLC
NCI-H460 lung = tested on: NCI-H460 lung
HOP-92 NSCLC = tested on: HOP-92 NSCLC
NCI-H522 lung = tested on: NCI-H522 lung
A549/ATCC NSCLC = tested on: A549/ATCC NSCLC
786-0 renal = tested on: 786-0 renal
COLO 205 colon = tested on: COLO 205 colon
DU-145 prostate = tested on: DU-145 prostate
K-562 leukemia = tested on: K-562 leukemia
MALME-3M melanoma = tested on: MALME-3M melanoma
MDA-MB-231 breast = tested on: MDA-MB-231 breast
RXF 393 renal = tested on: RXF 393 renal
SF-268 CNS = tested on: SF-268 CNS
SF-295 CNS = tested on: SF-295 CNS
SF-539 CNS = tested on: SF-539 CNS
UACC-257 melanoma = tested on: UACC-257 melanoma
M14 melanoma = tested on: M14 melanoma

Measured: growth

CCN(c1cc(-c2ccc(CN3CCC(/C=C/S(=O)(=O)c4ccccc4)CC3)cc2)cc(C(=O)NCc2c(C)cc(C)[nH]c2=O)c1C)C1CCOCC1
inactive: NCI-H23 lung; 10 µM unless noted 81.4% | NCI-H226 lung; 10 µM unless noted 78.3% | NCI-H322M lung 85.1% | HOP-62 NSCLC; 10 µM unless noted 82.8% | NCI-H460 lung; 10 µM unless noted 83.8% | HOP-92 NSCLC; 10 µM unless noted 24.3% | NCI-H522 lung; 10 µM unless noted 77.7% | A549/ATCC NSCLC; 10 µM unless noted 66.1% | 786-0 renal; 10 µM unless noted 71.1% | COLO 205 colon; 10 µM unless noted 99.8% | DU-145 prostate; 10 µM unless noted 78.9% | K-562 leukemia; 10 µM unless noted 40.6% | MALME-3M melanoma; 10 µM unless noted 67% | MDA-MB-231 breast; 10 µM unless noted 67.3% | RXF 393 renal; 10 µM unless noted 17.7% | SF-268 CNS; 10 µM unless noted 66.5% | SF-295 CNS; 10 µM unless noted 84.8% | SF-539 CNS; 10 µM unless noted 59.3% | UACC-257 melanoma; 10 µM unless noted 75.4% | M14 melanoma; 10 µM unless noted 85.1%

CCN(CC)/C([O-])=c1\cccc\c1=C1\N=C(c2ccccc2)N=C1[n+]1ccc(-c2ccccc2)cc1
inactive: NCI-H23 lung; 10 µM unless noted 103% | NCI-H226 lung; 10 µM unless noted 94.4% | NCI-H322M lung 100% | HOP-62 NSCLC; 10 µM unless noted 97.1% | NCI-H460 lung; 10 µM unless noted 103% | HOP-92 NSCLC; 10 µM unless noted 86.7% | NCI-H522 lung; 10 µM unless noted 21% | A549/ATCC NSCLC; 10 µM unless noted 97.9% | 786-0 renal; 10 µM unless noted 94.2% | COLO 205 colon; 10 µM unless noted 108% | DU-145 prostate; 10 µM unless noted 102% | K-562 leukemia; 10 µM unless noted 96.7% | MALME-3M melanoma; 10 µM unless noted 92.7% | MDA-MB-231 breast; 10 µM unless noted 100% | RXF 393 renal; 10 µM unless noted 104% | SF-268 CNS; 10 µM unless noted 102% | SF-295 CNS; 10 µM unless noted 100% | SF-539 CNS; 10 µM unless noted 89.1% | UACC-257 melanoma; 10 µM unless noted 92.9% | M14 melanoma; 10 µM unless noted 89.6%

O=C(/C=C/c1cccc(Oc2ccc(Cl)cc2)c1)c1ccccc1
inactive: NCI-H23 lung; 10 µM 90.8% | NCI-H226 lung; 10 µM 104% | HOP-62 NSCLC; 10 µM 98.5% | NCI-H460 lung; 10 µM 97.3% | HOP-92 NSCLC; 10 µM 111% | NCI-H522 lung; 10 µM 89.2% | A549/ATCC NSCLC; 10 µM 96.2% | 786-0 renal; 10 µM 91.3% | COLO 205 colon; 10 µM 104% | DU-145 prostate; 10 µM 95.3% | K-562 leukemia; 10 µM 31.6% | MALME-3M melanoma; 10 µM 102% | MDA-MB-231 breast; 10 µM 113% | RXF 393 renal; 10 µM 101% | SF-268 CNS; 10 µM 101% | SF-295 CNS; 10 µM 94.9% | SF-539 CNS; 10 µM 99.8% | UACC-257 melanoma; 10 µM 101% | M14 melanoma; 10 µM 89.5%
active: NCI-H23 lung; 100 µM -57.9% | NCI-H226 lung; 100 µM -63.2% | NCI-H322M lung -73% [100 µM] | HOP-62 NSCLC; 100 µM -80.5% | NCI-H460 lung; 100 µM -76.6% | HOP-92 NSCLC; 100 µM -90.7% | NCI-H522 lung; 100 µM -64.6% | A549/ATCC NSCLC; 100 µM -75.7% | 786-0 renal; 100 µM -88.9% | COLO 205 colon; 100 µM -71% | DU-145 prostate; 100 µM -98.4% | K-562 leukemia; 100 µM -29% | MALME-3M melanoma; 100 µM -85.2% | MDA-MB-231 breast; 100 µM -61.9% | RXF 393 renal; 100 µM -68.2% | SF-268 CNS; 100 µM -78.3% | SF-295 CNS; 100 µM -95.3% | SF-539 CNS; 100 µM -92.3% | UACC-257 melanoma; 100 µM -86.8% | M14 melanoma; 100 µM -54.4%

CCN(CC)CC#CCOC(=O)[C@]1(C)CCC[C@]2(C)c3ccc(C(C)C)cc3CC[C@@H]12
inactive: NCI-H23 lung; 10 µM unless noted 70.8% | NCI-H226 lung; 10 µM unless noted 82.5% | NCI-H322M lung 93.7% | HOP-62 NSCLC; 10 µM unless noted 96.2% | NCI-H460 lung; 10 µM unless noted 97.9% | HOP-92 NSCLC; 10 µM unless noted 76.7% | NCI-H522 lung; 10 µM unless noted 80.6% | A549/ATCC NSCLC; 10 µM unless noted 87.5% | 786-0 renal; 10 µM unless noted 81.2% | COLO 205 colon; 10 µM unless noted 80.2% | DU-145 prostate; 10 µM unless noted 91.9% | K-562 leukemia; 10 µM unless noted 63.4% | MALME-3M melanoma; 10 µM unless noted 77.2% | MDA-MB-231 breast; 10 µM unless noted 101% | RXF 393 renal; 10 µM unless noted 74.5% | SF-268 CNS; 10 µM unless noted 96.3% | SF-295 CNS; 10 µM unless noted 92.8% | SF-539 CNS; 10 µM unless noted 79.6% | UACC-257 melanoma; 10 µM unless noted 86.2% | M14 melanoma; 10 µM unless noted 87%

O=C(/C=C/C12c3ccccc3C(c3ccccc31)C1C(=O)NC(=O)C12)c1ccncc1 (centres undefined)
inactive: NCI-H23 lung; 10 µM unless noted 23.2% | NCI-H226 lung; 10 µM unless noted 78.9% | NCI-H322M lung 35.6% | NCI-H460 lung; 10 µM unless noted 24.9% | HOP-92 NSCLC; 10 µM unless noted 23.6% | NCI-H522 lung; 10 µM unless noted 28.5% | A549/ATCC NSCLC; 10 µM unless noted 86.1% | 786-0 renal; 10 µM unless noted 20.6% | COLO 205 colon; 10 µM unless noted 78.2% | DU-145 prostate; 10 µM unless noted 13% | MALME-3M melanoma; 10 µM unless noted 37.1% | MDA-MB-231 breast; 10 µM unless noted 15% | RXF 393 renal; 10 µM unless noted 13.4% | SF-268 CNS; 10 µM unless noted 10.2% | SF-295 CNS; 10 µM unless noted 28.4% | UACC-257 melanoma; 10 µM unless noted 32.3% | M14 melanoma; 10 µM unless noted 20.3%
active: HOP-62 NSCLC; 10 µM unless noted 4.78% | K-562 leukemia; 10 µM unless noted 6.6% | SF-539 CNS; 10 µM unless noted 5.79%

CCNC(=O)Nc1ncccc1OCc1ccc(F)cc1
inactive: NCI-H23 lung; 10 µM unless noted 87.1% | NCI-H226 lung; 10 µM unless noted 106% | NCI-H322M lung 105% | HOP-62 NSCLC; 10 µM unless noted 95.3% | NCI-H460 lung; 10 µM unless noted 105% | HOP-92 NSCLC; 10 µM unless noted 108% | NCI-H522 lung; 10 µM unless noted 86.2% | A549/ATCC NSCLC; 10 µM unless noted 99% | 786-0 renal; 10 µM unless noted 92.8% | COLO 205 colon; 10 µM unless noted 115% | DU-145 prostate; 10 µM unless noted 97.8% | K-562 leukemia; 10 µM unless noted 99.6% | MALME-3M melanoma; 10 µM unless noted 106% | MDA-MB-231 breast; 10 µM unless noted 115% | RXF 393 renal; 10 µM unless noted 125% | SF-268 CNS; 10 µM unless noted 94.3% | SF-295 CNS; 10 µM unless noted 97.8% | SF-539 CNS; 10 µM unless noted 102% | UACC-257 melanoma; 10 µM unless noted 102% | M14 melanoma; 10 µM unless noted 109%

CCN1CCN(C(=O)[C@]23CC[C@@H](C)[C@H](C)[C@@H]2C2=CC[C@@H]4[C@@]5(C)CCC(=O)C(C)(C)[C@@H]5CC[C@@]4(C)[C@]2(C)CC3)CC1
active: HOP-62 NSCLC; 10 µM unless noted 9.82% | NCI-H460 lung; 10 µM unless noted -55.1% | HOP-92 NSCLC; 10 µM unless noted -5.58% | NCI-H522 lung; 10 µM unless noted -53.4% | 786-0 renal; 10 µM unless noted -40.1% | COLO 205 colon; 10 µM unless noted -50.9% | K-562 leukemia; 10 µM unless noted 2.78% | MALME-3M melanoma; 10 µM unless noted -85.7% | MDA-MB-231 breast; 10 µM unless noted -28.6% | RXF 393 renal; 10 µM unless noted -6.14% | SF-539 CNS; 10 µM unless noted -79.8% | UACC-257 melanoma; 10 µM unless noted -23.9% | M14 melanoma; 10 µM unless noted -41.6%
inactive: NCI-H23 lung; 10 µM unless noted 21.4% | NCI-H226 lung; 10 µM unless noted 35.7% | NCI-H322M lung 10.2% | A549/ATCC NSCLC; 10 µM unless noted 19.9% | DU-145 prostate; 10 µM unless noted 41.5% | SF-268 CNS; 10 µM unless noted 39.7% | SF-295 CNS; 10 µM unless noted 24.8%
